{
  "source": "PubChem BioAssay (NCI)",
  "note": "Compounds without any hit were thinned out: in the full panel of roughly 83,000, 20% have a hit.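 For each line, cells grew in 96-well plates with the test compound present at a single concentration for 48 hours.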 A number with no mark means an inactive call. Calls of active or inactive are those of the source. Rule for the calls: active = growth percent below 10; inactive = the rest.",
  "data": [
    {"tested_on": "NCI/ADR-RES ovarian", "assay": "NCI-60 one-dose screen, 48 h (100 = growth as untreated, 0 = no growth, -100 = all killed)", "settings": "10 µM", "values": [
      {"smiles": "C=CCN(CC=C)C(=O)[C@H](CC)[C@@H]1CC[C@@H](C)[C@@H]([C@H](C)[C@@H](O)[C@@H](C)C(=O)[C@H](CC)C2O[C@]3(C=C[C@@H](O)[C@]4(CC[C@@](C)([C@H]5CC[C@](O)(CC)[C@H](C)O5)O4)O3)[C@H](C)C[C@@H]2C)O1", "note": "(stereo not given in full)", "growth": "1.02% (active)"},
      {"smiles": "O=C1CCn2c1c(O)c1ccccc1c2=O", "growth": "103%"},
      {"smiles": "COc1ccc(-c2cc(-c3ccccc3)nc(SCCCCCCC(=O)NO)n2)cc1", "growth": "9.46% (active)"},
      {"smiles": "Cc1ccc(NC(=S)NNC(=S)Nc2ccc(C)cc2)cc1", "growth": "31.7%"},
      {"smiles": "c1cncc(-c2csc(-c3c[nH]c4ccccc34)n2)c1", "growth": "94.7%"},
      {"smiles": "CN(C)CCOc1cccc(-c2nc3sccn3c2-c2ccnc(S(C)(=O)=O)n2)c1", "growth": "101%"},
      {"smiles": "Nc1nccc(OCCO)n1", "growth": "103%"},
      {"smiles": "CC(C)c1ccc(C(C)C(=O)N(CC2=C(C(C)c3ccccn3)c3ccccc3C2)C(C)C)cc1", "note": "(stereo not given)", "growth": "24.2%"},
      {"smiles": "CCc1ccc(C2=NN(c3ccc(S(C)(=O)=O)cc3)C(=O)CC2)cc1", "growth": "6.7% (active)"},
      {"smiles": "COc1cc2c(cc1NC(=O)C(Cl)Cl)-c1ccc(NC(=O)C(Cl)Cl)cc1C2", "growth": "-39.2% (active)"},
      {"smiles": "COc1cc(/C=C2\\CCCC3=C2NC(N)=NC3c2cc(OC)c(OC)c(OC)c2)cc(OC)c1OC", "note": "(stereo not given)", "growth": "3.96% (active)"},
      {"smiles": "COc1ccc(-c2nn(-c3cccc(Cl)c3)cc2-c2nc(N)[nH]c(=O)c2C#N)cc1", "growth": "66.3%"},
      {"smiles": "COc1ccc(-c2cc(-c3ccc(Cl)cc3)nc(SCCCC(=O)NO)n2)cc1", "growth": "-33.6% (active)"},
      {"smiles": "COc1ccc(-c2nn(-c3cccc(Cl)c3)cc2-c2c(C#N)c(=O)n3[nH]c(-c4ccccc4)nc3c2C#N)cc1", "growth": "93%"},
      {"smiles": "CCn1c(CSc2nc3ccccc3c(=O)n2CCc2ccccc2)n[nH]c1=S", "growth": "73.7%"},
      {"smiles": "COc1cc2c3c(n(C4CCN(C)CC4)c(=O)c2cc1OC)-c1cc2c(cc1C3=O)OCO2", "growth": "64%"},
      {"smiles": "CCOC(=O)CSc1nc(-c2cc(OC)ccc2OC)cc(-c2ccc(OC)cc2)c1C#N", "growth": "81.6%"},
      {"smiles": "CC(C)N(CCOc1ccc(-c2nc3sccn3c2-c2ccnc(S(C)(=O)=O)n2)cc1)C(C)C", "growth": "89.2%"},
      {"smiles": "COc1ccc(N(C)c2ncnc3occ(C)c23)cc1", "growth": "-16.2% (active)"},
      {"smiles": "COC(=O)C1OC1c1cc([N+](=O)[O-])ccc1OC", "note": "(stereo not given)", "growth": "101%"},
      {"smiles": "COC(=O)c1c[nH]c2cc(OC(C)C)c(OC(C)C)cc2c1=O", "growth": "101%"},
      {"smiles": "C=C/C(C)=C/C[C@]1(C)[C@H](C)[C@@H](OC(=O)CCC)[C@H](O)[C@@]23C(=C[C@H](OC)C[C@@H]12)[C@@H](OC(=O)CCC)O[C@H]3OC(C)=O", "growth": "-20.4% (active)"},
      {"smiles": "Nc1nc(Cl)nc2c1ncn2C1O[C@H](CO)[C@@H](O)[C@@H]1F", "note": "(stereo not given in full)", "growth": "16.6%"},
      {"smiles": "C#CC(C)(O)[C@@H]1C[C@H](CC(=O)O)C1(C)C", "note": "(stereo not given in full)", "growth": "111%"},
      {"smiles": "COc1ccc2c(c1)OC(N)=C(C#N)C2c1cc(OC)c(OC)c(OC)c1", "note": "(stereo not given)", "growth": "-24.3% (active)"},
      {"smiles": "IC(I)I", "growth": "105%"}
    ]},
    {"tested_on": "T-47D breast", "assay": "NCI-60 one-dose screen, 48 h (100 = growth as untreated, 0 = no growth, -100 = all killed)", "settings": "10 µM", "values": [
      {"smiles": "C=CCN(CC=C)C(=O)[C@H](CC)[C@@H]1CC[C@@H](C)[C@@H]([C@H](C)[C@@H](O)[C@@H](C)C(=O)[C@H](CC)C2O[C@]3(C=C[C@@H](O)[C@]4(CC[C@@](C)([C@H]5CC[C@](O)(CC)[C@H](C)O5)O4)O3)[C@H](C)C[C@@H]2C)O1", "note": "(stereo not given in full)", "growth": "9.12% (active)"},
      {"smiles": "O=C1CCn2c1c(O)c1ccccc1c2=O", "growth": "94.5%"},
      {"smiles": "COc1ccc(-c2cc(-c3ccccc3)nc(SCCCCCCC(=O)NO)n2)cc1", "growth": "33.5%"},
      {"smiles": "Cc1ccc(NC(=S)NNC(=S)Nc2ccc(C)cc2)cc1", "growth": "46.8%"},
      {"smiles": "c1cncc(-c2csc(-c3c[nH]c4ccccc34)n2)c1", "growth": "64.1%"},
      {"smiles": "CN(C)CCOc1cccc(-c2nc3sccn3c2-c2ccnc(S(C)(=O)=O)n2)c1", "growth": "74.7%"},
      {"smiles": "CC(C)(C)c1ccc(S(=O)(=O)N[C@H]2CC[C@H]3[C@@H]4CCc5cc(OS(=O)(=O)O)ccc5[C@H]4CC[C@]23C)cc1", "growth": "19.9%"},
      {"smiles": "Nc1nccc(OCCO)n1", "growth": "94.1%"},
      {"smiles": "CC(C)c1ccc(C(C)C(=O)N(CC2=C(C(C)c3ccccn3)c3ccccc3C2)C(C)C)cc1", "note": "(stereo not given)", "growth": "13.3%"},
      {"smiles": "Cc1c2cnccc2c(C)c2c1c1cc(O)ccc1n2C(C)C", "growth": "3.1% (active)"},
      {"smiles": "CCc1ccc(C2=NN(c3ccc(S(C)(=O)=O)cc3)C(=O)CC2)cc1", "growth": "41.4%"},
      {"smiles": "COc1cc2c(cc1NC(=O)C(Cl)Cl)-c1ccc(NC(=O)C(Cl)Cl)cc1C2", "growth": "3.05% (active)"},
      {"smiles": "COc1cc(/C=C2\\CCCC3=C2NC(N)=NC3c2cc(OC)c(OC)c(OC)c2)cc(OC)c1OC", "note": "(stereo not given)", "growth": "27.5%"},
      {"smiles": "COc1ccc(-c2nn(-c3cccc(Cl)c3)cc2-c2cc(-c3ccccc3)[nH]c(=O)c2C#N)cc1", "growth": "27.6%"},
      {"smiles": "CC(C)(C)OC(=O)N1CCc2c(sc3ncnc(N/N=C/c4ccccc4Br)c23)C1", "growth": "41.5%"},
      {"smiles": "COc1ccc(-c2nn(-c3cccc(Cl)c3)cc2-c2nc(N)[nH]c(=O)c2C#N)cc1", "growth": "58.7%"},
      {"smiles": "COc1ccc(-c2cc(-c3ccc(Cl)cc3)nc(SCCCC(=O)NO)n2)cc1", "growth": "8.24% (active)"},
      {"smiles": "COc1ccc(-c2nn(-c3cccc(Cl)c3)cc2-c2c(C#N)c(=O)n3[nH]c(-c4ccccc4)nc3c2C#N)cc1", "growth": "73.9%"},
      {"smiles": "Cc1ccc(-n2c(C)nn3c(=O)c4c5c(sc4nc23)CN(C)CC5)cc1", "growth": "81.3%"},
      {"smiles": "CCn1c(CSc2nc3ccccc3c(=O)n2CCc2ccccc2)n[nH]c1=S", "growth": "73.3%"},
      {"smiles": "COc1cc2cc(Oc3ccc(NC(=O)Nc4ccc(Cl)c(Cl)c4)cc3)c(C)nc2cc1OC", "growth": "60.9%"},
      {"smiles": "CCOC(=O)c1sc2ncnc(Nc3ccc4c(cnn4C(=O)Nc4ccc(C)c(Cl)c4)c3)c2c1C", "growth": "101%"},
      {"smiles": "CN1CCc2c(sc3nc4n(-c5ccc(Cl)cc5)c(=O)[nH]n4c(=O)c23)C1", "growth": "87.6%"},
      {"smiles": "COc1cc2c3c(n(C4CCN(C)CC4)c(=O)c2cc1OC)-c1cc2c(cc1C3=O)OCO2", "growth": "31%"},
      {"smiles": "CCOC(=O)CSc1nc(-c2cc(OC)ccc2OC)cc(-c2ccc(OC)cc2)c1C#N", "growth": "65.6%"},
      {"smiles": "CC(C)N(CCOc1ccc(-c2nc3sccn3c2-c2ccnc(S(C)(=O)=O)n2)cc1)C(C)C", "growth": "105%"},
      {"smiles": "N#Cc1ccc(C(=O)CSc2nccc(Nc3ccc(C(=O)O)cc3)n2)cc1", "growth": "110%"},
      {"smiles": "O=C(CNc1nnc(-c2cccnc2SCc2ccccc2)s1)Nc1nc(Cl)cc(Cl)n1", "growth": "79.3%"},
      {"smiles": "COc1ccc(N(C)c2ncnc3occ(C)c23)cc1", "growth": "67.1%"},
      {"smiles": "COC(=O)C1OC1c1cc([N+](=O)[O-])ccc1OC", "note": "(stereo not given)", "growth": "70%"},
      {"smiles": "N#Cc1c(-c2ccc(Cl)cc2)cc(-c2cc(O)ccc2O)nc1N", "growth": "8.26% (active)"},
      {"smiles": "CN(C)CCN(Cc1ccccc1)c1ccc2ccccc2n1", "growth": "86.3%"},
      {"smiles": "COC(=O)c1c[nH]c2cc(OC(C)C)c(OC(C)C)cc2c1=O", "growth": "103%"},
      {"smiles": "C=C/C(C)=C/C[C@]1(C)[C@H](C)[C@@H](OC(=O)CCC)[C@H](O)[C@@]23C(=C[C@H](OC)C[C@@H]12)[C@@H](OC(=O)CCC)O[C@H]3OC(C)=O", "growth": "-40% (active)"},
      {"smiles": "O=C(Nc1cc([N+](=O)[O-])c2[nH]c(=O)c3ccccc3c2c1)C(F)(F)F", "growth": "105%"},
      {"smiles": "Nc1nc(Cl)nc2c1ncn2C1O[C@H](CO)[C@@H](O)[C@@H]1F", "note": "(stereo not given in full)", "growth": "49.3%"},
      {"smiles": "C#CC(C)(O)[C@@H]1C[C@H](CC(=O)O)C1(C)C", "note": "(stereo not given in full)", "growth": "120%"},
      {"smiles": "COc1ccc(-c2nn(-c3cccc(Cl)c3)cc2/C=C2\\NC(=S)N(c3ccc(Cl)cc3)C2=O)cc1", "growth": "11.9%"},
      {"smiles": "COc1ccc2c(c1)OC(N)=C(C#N)C2c1cc(OC)c(OC)c(OC)c1", "note": "(stereo not given)", "growth": "16.7%"}
    ]}
  ]
}
